The experiment has as its target Genome polyprotein (dengue virus type 2) (UniProt P29990).
[1] abbreviates: Thailand/16681/1984, Concentration 25.0 uM, Number of replicates 1.0.

About 110 (5.5%) of roughly 2,000 compounds showed an effect of 50% or more. For the sample, strong results were picked, then their nearest neighbours and some compounds at random.

Among the data in ChEMBL document CHEMBL5606460, “ASAP - DENV-2 NS2B-NS3 protease fluorescence single point” (2024) are inhibition values, retold here.

A word on the inhibition: it is the relative decrease from the control value, in per cent.

In the case of `Cc1cc(CO)c2cccc(NC(=O)c3nc(-c4ccccc4)oc3C(F)(F)F)c2n1`, the inhibition is, setting by setting: (Thailand/16681/1984, Concentration 49.95 uM, Number of replicates 2.0, Standard deviation 3.021297847027803 %) 28.1%; (Thailand/16681/1984, Concentration 99.9 uM, Number of replicates 2.0, Standard deviation 2.6625533133971393 %) 43.6%.

As for `CNc1ccccc1C(=O)Nc1ccccc1Cc1cccc2c(CO)cc(C)nc12`, the inhibition is -6.32% (Thailand/16681/1984, Concentration 49.95 uM, Number of replicates 2.0, Standard deviation 0.9187611737377075 %) and -7.75% (Thailand/16681/1984, Concentration 99.9 uM, Number of replicates 2.0, Standard deviation 0.9402243720481833 %).

With `Cc1nccc(Cn2cc(C3CCNCC3)c(C)n2)n1`, the inhibition is -1.07% (Thailand/16681/1984, Concentration 49.5 uM, Number of replicates 2.0, Standard deviation 0.12424043789356491 %); -0.665% (Thailand/16681/1984, Concentration 99.01 uM, Number of replicates 2.0, Standard deviation 0.32682664095966646 %); 1.76% (Thailand/16681/1984, Concentration 198.0 uM, Number of replicates 2.0, Standard deviation 1.945197851645592 %).

On to `CN(Cc1nc2ccccc2n1C)C(=O)C1CCN(c2ccc(C=O)cc2)CC1`, for which the inhibition under setting [1] came out at 14.9%.

Regarding `CNC(=O)c1nccnc1NS(=O)(=O)c1ccc(Oc2ccccc2Cl)cc1`, the inhibition (Thailand/16681/1984, Concentration 49.5 uM, Number of replicates 2.0, Standard deviation 1.5095148361141704 %) is 0.146%; the inhibition (Thailand/16681/1984, Concentration 99.01 uM, Number of replicates 2.0, Standard deviation 1.499470483470751 %) came to 2.7%; the inhibition (Thailand/16681/1984, Concentration 198.0 uM, Number of replicates 2.0, Standard deviation 0.45486328764545614 %) was 7.74%.

As to `CNC(=O)c1cc(Cl)cc(OC)c1NS(=O)(=O)c1ccc(Oc2ccccc2Cl)cc1`, the inhibition runs as follows: (Thailand/16681/1984, Concentration 49.5 uM, Number of replicates 2.0, Standard deviation 0.8103097460864452 %) 1.45%; (Thailand/16681/1984, Concentration 99.01 uM, Number of replicates 2.0, Standard deviation 1.6946405270728757 %) 1.53%; (Thailand/16681/1984, Concentration 198.0 uM, Number of replicates 2.0, Standard deviation 1.1024722794831296 %) -0.559%.

Regarding `CNC(=O)c1cc(Cl)c(OC)cc1NS(=O)(=O)c1ccc(Oc2ccccc2Cl)cc1`, the inhibition reads like this: (Thailand/16681/1984, Concentration 49.5 uM, Number of replicates 2.0, Standard deviation 1.7443589304782063 %) 79.2%; (Thailand/16681/1984, Concentration 99.01 uM, Number of replicates 2.0, Standard deviation 0.14348540542006383 %) 98.5%; (Thailand/16681/1984, Concentration 198.0 uM, Number of replicates 2.0, Standard deviation 0.05118043543332502 %) 99.3%.

As for `Cc1cc(NS(=O)(=O)c2ccc(Oc3ccccc3Cl)cc2)c(C(=O)NCC(F)(F)F)cc1F`, the inhibition reads like this: (Thailand/16681/1984, Concentration 49.5 uM, Number of replicates 2.0, Standard deviation 0.004288863304468577 %) 80.7%; (Thailand/16681/1984, Concentration 99.01 uM, Number of replicates 2.0, Standard deviation 0.05387243894141284 %) 85%; (Thailand/16681/1984, Concentration 198.0 uM, Number of replicates 2.0, Standard deviation 0.06674981844803736 %) 82.2%.

`CNC(=O)c1cn(S(=O)(=O)c2ccc(Oc3ccccc3Cl)cc2)c2ccc(Cl)cc12`: the inhibition (Thailand/16681/1984, Concentration 49.5 uM, Number of replicates 2.0, Standard deviation 1.1380993582408887 %) came to 0.625%; the inhibition (Thailand/16681/1984, Concentration 99.01 uM, Number of replicates 2.0, Standard deviation 1.0406365412270837 %) worked out at 4.48%; the inhibition (Thailand/16681/1984, Concentration 198.0 uM, Number of replicates 2.0, Standard deviation 0.5161930213749926 %) worked out at 12.8%.

Consider `CNC(=O)c1ccncc1NS(=O)(=O)c1ccc(Oc2ccccc2Cl)cc1`, for which the inhibition is, setting by setting: (Thailand/16681/1984, Concentration 49.5 uM, Number of replicates 2.0, Standard deviation 3.023334340601001 %) -2.48%; (Thailand/16681/1984, Concentration 99.01 uM, Number of replicates 2.0, Standard deviation 3.20078374174672 %) -0.672%; (Thailand/16681/1984, Concentration 198.0 uM, Number of replicates 2.0, Standard deviation 2.339843576600017 %) 2.95%.

For the compound `CNC(=O)c1cc(Cl)c(F)cc1NS(=O)(=O)c1ccc(Oc2ccccc2Cl)cc1`, the inhibition by setting is: (Thailand/16681/1984, Concentration 49.5 uM, Number of replicates 2.0, Standard deviation 0.030615470758313425 %) 98.6%; (Thailand/16681/1984, Concentration 99.01 uM, Number of replicates 2.0, Standard deviation 0.03013533386007732 %) 99.7%; (Thailand/16681/1984, Concentration 198.0 uM, Number of replicates 2.0, Standard deviation 0.00477978979592347 %) 98.7%.

With `CN1CCN(c2ccc(CCNc3ccccc3F)cc2)CC1`, the inhibition is -4.52% (Thailand/16681/1984, Concentration 49.5 uM, Number of replicates 2.0, Standard deviation 1.1725472419342977 %); -3.89% (Thailand/16681/1984, Concentration 99.01 uM, Number of replicates 2.0, Standard deviation 1.0151129155310683 %); -1.99% (Thailand/16681/1984, Concentration 198.0 uM, Number of replicates 2.0, Standard deviation 0.9851713728804441 %).

As to `CNS(=O)(=O)c1ccc(CNCc2ccc(N3CCN(C)CC3)cc2)cc1`, the inhibition runs as follows: (Thailand/16681/1984, Concentration 49.5 uM, Number of replicates 2.0, Standard deviation 0.2679515396874046 %) -1.41%; (Thailand/16681/1984, Concentration 99.01 uM, Number of replicates 2.0, Standard deviation 0.0046358372348345115 %) -0.423%; (Thailand/16681/1984, Concentration 198.0 uM, Number of replicates 2.0, Standard deviation 1.744466130987394 %) 0.949%.

With `CC(C)(C)OC(=O)N1CCOC[C@H]1CNCc1nnc2ccccn12`, the inhibition runs as follows: (Thailand/16681/1984, Concentration 49.5 uM, Number of replicates 2.0, Standard deviation 3.6636813935617547 %) -2.66%; (Thailand/16681/1984, Concentration 99.01 uM, Number of replicates 2.0, Standard deviation 2.060655687099608 %) -2.48%; (Thailand/16681/1984, Concentration 198.0 uM, Number of replicates 2.0, Standard deviation 3.020799081222525 %) -1.72%.

Turning to `CC(C)Cn1cccc(C(=O)Nc2ccncc2)c1=O`, the inhibition reads like this: (Thailand/16681/1984, Concentration 49.5 uM, Number of replicates 2.0, Standard deviation 1.6949837288603 %) 4.6%; (Thailand/16681/1984, Concentration 99.01 uM, Number of replicates 2.0, Standard deviation 0.80587134576346 %) 8.75%; (Thailand/16681/1984, Concentration 198.0 uM, Number of replicates 2.0, Standard deviation 0.4281674737986559 %) 16%.

Consider `Cc1cc(CO)c2cccc(Cc3ccccc3NC(=O)Cc3csc(Cc4ccccc4)n3)c2n1`, for which the inhibition runs as follows: (Thailand/16681/1984, Concentration 49.95 uM, Number of replicates 2.0, Standard deviation 1.2441700790071646 %) -0.54%; (Thailand/16681/1984, Concentration 99.9 uM, Number of replicates 2.0, Standard deviation 1.3300226430755788 %) 0.901%.

Take `O=Cc1ccc(N2CCC(C(=O)N3CCC(O)(c4ccc(Br)cc4)CC3)CC2)cc1`: the inhibition under setting [1] was determined as 14.6%.
